Laboratory results published in PubChem BioAssay AID1159580 (chemical genetic matrix, 2015).
Where “and” joins values, the source holds several entries; their conditions need not be identical. Equal entries are not always repeated. About 2,000 (36%) of roughly 5,500 compounds were called active. Not shown: some 18% with an inconclusive outcome. Rule as the data show it: active = normalized growth mostly below about 0.91 (no sharp cut-off); inconclusive = no clear call, values can overlap the other calls; inactive = mostly above about 0.92. The list shows a part of the results.

Assay: chemical genetic growth profiling, strain panel (AID 1159580);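 also: tested at 20 µM; growth read once vehicle control cultures reached saturation at 30 °C; 1 = growth at the plate median or of vehicle wells; lower values mean less growth of the strain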
Conditions: S. cerevisiae deletion strains, growth OD

Measured: normalized growth

CC(C(=O)O)c1ccc(N2Cc3ccccc3C2=O)cc1 (configuration not stated)
inactive: locus YAL021C, strain ccr4, hits give low values 0.994 | locus YAL026C, strain drs2, hits give low values 1 | locus YAL030W, strain snc1, hits give low values 0.994 | locus YBL061C, strain skt5, hits give low values 0.983 | locus YBR009C, strain hhf1, hits give low values 0.97 | locus YBR021W, strain FUR4, hits give low values 1.01 | locus YBR023C, strain chs3, hits give low values 0.966 | locus YBR171W, strain sec66, hits give low values 0.971 | locus YBR229C, strain ROT2, hits give low values 1.01 | locus YBR231C, strain swc5, hits give low values 0.993 | locus YBR279W, strain paf1, hits give low values 0.972 | locus YCL011C, strain gbp2, hits give low values 0.946 | locus YCL016C, strain dcc1, hits give low values 0.956 | locus YCL029C, strain bik1, hits give low values 0.996 | locus YCL061C, strain MRC1, hits give low values 0.986 | locus YCL069W, strain vba3, hits give low values 0.994 | locus YCR088W, strain abp1, hits give low values 0.987 | locus YDL005C, strain med2, hits give low values 0.991 | locus YDL035C, strain GPR1, hits give low values 1.02 | locus YDL040C, strain nat1, hits give low values 0.989 | locus YDL074C, strain BRE1, hits give low values 1.02 | locus YDL101C, strain DUN1, hits give low values 1.01 | locus YDL185W, strain tfp1, hits give low values 0.989 | locus YDL192W, strain arf1, hits give low values 0.99 | locus YDR001C, strain nth1, hits give low values 0.99 | locus YDR069C, strain doa4, hits give low values 0.993 | locus YDR101C, strain arx1, hits give low values 1 | locus YDR137W, strain rgp1, hits give low values 0.988 | locus YDR159W, strain sac3, hits give low values 1.05 | locus YDR162C, strain NBP2, hits give low values 1.01 | locus YDR195W, strain ref2 1.01 | locus YDR297W, strain sur2, hits give low values 0.99 | locus YDR318W, strain mcm21, hits give low values 0.99 | locus YDR334W, strain swr1, hits give low values 0.986 | locus YDR335W, strain msn5, hits give low values 0.993 | locus YDR388W, hits give low values 0.992 | locus YDR392W, strain spt3, hits give low values 0.988 | locus YDR502C, strain sam2, hits give low values 1 | locus YEL003W, strain gim4, hits give low values 1.01 | locus YEL037C, strain rad23, hits give low values 0.975 | locus YEL061C, strain CIN8 (second series), hits give low values 0.99 | locus YEL061C, strain CIN8, hits give low values 1.01 | locus YER015W, strain faa2, hits give low values 1 | locus YER016W, strain bim1, hits give low values 0.993 | locus YER110C, hits give low values 0.994 | locus YER111C, strain swi4, hits give low values 0.985 | locus YER155C, strain BEM2 (second series), hits give low values 0.948 | locus YER155C, strain BEM2, hits give low values 1.02 | locus YER167W, strain BCK2, hits give low values 1.01 | locus YFR010W, strain ubp6, hits give low values 1 | locus YGL078C, strain dbp3, hits give low values 0.985 | locus YGL086W, strain mad1, hits give low values 1.01 | locus YGL167C, strain pmr1, hits give low values 0.991 | locus YGL173C, strain kem1, hits give low values 0.997 | locus YGL227W, strain vid30, hits give low values 0.988 | locus YGL240W, strain doc1, hits give low values 1 | locus YGL248W, strain PDE1, hits give low values 1.02 | locus YGL253W, strain hxk2, hits give low values 1 | locus YGR135W, strain pre9, hits give low values 0.971 | locus YGR252W, strain gcn5, hits give low values 0.938 | locus YHR013C, strain ard1, hits give low values 0.961 | locus YHR027C, strain rpn1, hits give low values 0.986 | locus YHR030C, strain SLT2, hits give low values 1.01 and 0.993 | locus YHR079C, strain IRE1 (second series), hits give low values 1.01 | locus YHR079C, strain IRE1, hits give low values 0.987 | locus YHR094C, strain hxt1, hits give low values 0.987 | locus YHR129C, strain ARP1, hits give low values 1.02 | locus YHR142W, strain chs7, hits give low values 0.941 | locus YHR200W, strain rpn10, hits give low values 1 | locus YIL066C, strain RNR3, hits give low values 1.02 | locus YIL073C, strain SPO22, hits give low values 1 | locus YIL125W, strain kgd1, hits give low values 0.984 | locus YIR030C, strain dcg1, hits give low values 0.996 | locus YJL092W, strain hpr5, hits give low values 0.959 | locus YJL095W, strain BCK1 (second series), hits give low values 0.994 | locus YJL095W, strain BCK1, hits give low values 1.01 and 0.986 | locus YJL115W, strain asf1, hits give low values 0.982 | locus YJL129C, strain trk1, hits give low values 0.965 | locus YJL134W, strain LCB3, hits give low values 1.01 | locus YJL154C, strain vps35, hits give low values 0.987 | locus YJL164C, strain tpk1, hits give low values 0.988 | locus YJL166W, strain qcr8, hits give low values 0.987 | locus YJL168C, strain set2, hits give low values 0.98 | locus YJL187C, strain SWE1 (second series), hits give low values 1.01 | locus YJL187C, strain SWE1, hits give low values 0.993 | locus YJR043C, strain POL32, hits give low values 1.02 | locus YJR066W, strain TOR1, hits give low values 0.914
